Values joined by “and” are separate entries in the source; they are usually repeats but may differ in a detail not shown here. Equal values may be shown once. Screen size: about 350,000 compounds; about 31,000 (8.9%) were called active. About 15% were inconclusive and are not listed. The call rests on the fitted dose curve; in most records, active means well fitted inhibition curve with a large enough effect; inconclusive means small, poorly fitted or top-dose-only effect; inactive means no such curve, though single readings can be large or run the other way. Only a selection was taken, and actives are over-represented in it overall. The source holds several records for some structures; these can differ, active in one and inactive in another.
On the % scale 0 is the no-effect control and ±100 the full control effect; potency means the concentration at half of the fitted maximal effect.

Histone-lysine N-methyltransferase EHMT2 (Homo sapiens), sequence (Q96KQ7 913-1193 limits assumed): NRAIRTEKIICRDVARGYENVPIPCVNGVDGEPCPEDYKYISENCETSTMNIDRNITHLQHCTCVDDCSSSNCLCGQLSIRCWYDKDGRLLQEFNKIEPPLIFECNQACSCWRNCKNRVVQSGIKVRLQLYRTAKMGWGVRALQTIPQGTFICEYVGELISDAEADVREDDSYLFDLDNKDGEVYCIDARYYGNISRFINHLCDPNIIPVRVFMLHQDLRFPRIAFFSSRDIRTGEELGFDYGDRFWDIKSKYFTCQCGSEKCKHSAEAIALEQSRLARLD

The test has as its target Histone-lysine N-methyltransferase EHMT2 (Homo sapiens) (UniProt Q96KQ7). Kind of test: qHTS Assay for Inhibitors of Histone Lysine Methyltransferase G9a. Further: nearly all actives have a fitted effect of over 75% in size. To be noted: G9a H3K9 monomethylation, AlphaScreen, 2 h; series mostly up to 102 µM. The text has this: Methylated lysines, on the N-terminal tails of histone proteins serve as epigenetic markers to recruit factors that can then modify local chromatin structure to lead to functional consequences. G9a and other members of the SUV39 family of the SET domain-containing superfamily of histone lysine methyltransferases (HMT) have been identified to specifically methylate Lys9 of histone H3 (H3K9). G9a catalyzes the mono- and di-methylation of H3K9 in mammalian euchromatic regions, where the resulting H3K9me2 is indicative of transcriptional repression. […] The inhibition of G9a will result in transcriptional activation and work synergistically with DNA methyltransferase and histone deacetylase inhibitors, to kill cancer cells. This qHTS assay for identification of G9a inhibitors is a chemiluminescence based AlphaScreen (PerkinElmer). Methylation of biotinylated-histone peptide is measured through specific antibody-based detection, in conjunction with streptavidin-coated donor and anti-IgG antibody-coated acceptor beads. The method is particularly well suited for detection of inhibitors acting by the desired histone peptide competitive mechanism and is applicable to testing other HMTs. Although AlphaScreen has significant advantages with its utility in a variety of epigenetic target assays, the primary screening data provided in this deposition should be used with caution due to the prevalence of screening artifacts. An AlphaScreen counterscreen is highly recommended to be run against any putative actives to eliminate non specific artifacts. Alternatively, one can use other AlphaScreen assays in PubChem to filter out promiscuous hits. Quinn et al. A chemiluminescence-based method for identification of histone lysine methyltransferase inhibitors. Mol Biosyst 6(5): 782-8. 2010. PMID: 20567762 [2] Baell,Holloway. New substructure filters for removal of pan assay interference compounds (PAINS) from screening libraries and for their exclusion in bioassays. J Med Chem. 53(7):2719-40. 2010. PMID: 20131845 NIH Molecular Libraries Probe Production Network [MLPCN] NIH Chemical Genomics Center [NCGC] Structural Genomics Consortium (SGC) NIH Grant: 5U54 MH084681-02
To each well of a 1,536w plate, 2ul of HMT enzyme (final 20nM) were added, using a nanoliter dispenser. The G9a- and GLP-inhibitor BIX-01294 (CID: 25150857) are used as an intraplate control, with a 16-point titration in duplicate. A Kalypsys pin-tool transferred 23nl of library compound solution in DMSO to each well. Following a 15 min incubation of enzyme with compounds at room temperature, 1ul mixture of b-H3K9 peptide substrate (final 500nM) and SAM cofactor (final 20uM) were added. Reactions were allowed to proceed at room temperature for 2 hours. Methylated b-H3K9 peptide product was detected with 0.5 ug/mL rabbit polyclonal anti-monomethyl histone H3K9 antibody (Abcam Inc., Cambridge, MA) and 20 ug/mL each streptavidin-coated donor and anti-rabbit IgG acceptor AlphaScreen beads. Antibody and beads were added in a 1ul dispense, for a final volume of 4ul, and plates were incubated, protected from the light, for 10 min at room temperature. Microplates were then read on an EnVision multilabel plate reader using the 1,536 plate HTS AlphaScreen aperture (excitation time 80 ms, measurement time 240 ms).
Background: In qHTS, concentration-response curves come from the screen itself.
Consider `COc1cccc(-c2nc3ccc(N4CCN(C)CC4)cc3[nH]2)c1`, for which the Potency was 44.7 µM (active).

For `O=c1[nH]c(=O)n(CCc2ccccc2)c(O)c1/C=N/N1CCOCC1`, the activity, negative = inhibition result was “inactive”.

Regarding `COc1ccc(CN2CCN(c3ccccc3F)CC2)c(OC)c1`, the Potency is 11.2 µM (active).

As for `CCOc1ccc(CN(CCCl)CCCl)cc1C(=O)OC`, the activity, negative = inhibition is 16.9% [at 0.501 µM] (inactive).

Consider `CNCC[C@H](Oc1ccc(C(F)(F)F)cc1)c1ccccc1`, for which the activity, negative = inhibition was 4.7% [at 21.5 µM] (inactive) and 32.2% [at 12.7 µM] (inactive).

Regarding `CCCCCCCCCCCCCC(=O)O[C@@H]1[C@@H](C)[C@@]2(O)[C@@H](C=C(CO)C[C@]3(O)C(=O)C(C)=C[C@@H]23)[C@@H]2C(C)(C)[C@]12OC(C)=O`, the activity, negative = inhibition result is “inactive”.

Consider `CCCC[N+]1(C)C2CC(OC(=O)C(CO)c3ccccc3)CC1C1OC12` (stereo unspecified), for which the activity, negative = inhibition entry was “inactive”.

`O=C(Nc1cccc(F)c1)N1CC[C@@]2(CCCN(C(=O)Oc3ccccc3)C2)C1`: the activity, negative = inhibition was -11.3% [at 12.7 µM] (inactive).

Turning to `COc1cccc(C(=O)N2C[C@H]3C[C@@H](C2)c2cccc(=O)n2C3)c1`, the activity, negative = inhibition was 1.87% [at 12.7 µM] (inactive).

Consider `C[C@@]1([C@@H](NP(=O)(c2ccccc2)c2ccccc2)c2ccccc2)C[C@H]1CCO`, for which the activity, negative = inhibition result was “inactive”.

In the case of `CN1CCCC(=C(c2cccs2)c2cccs2)C1`, the activity, negative = inhibition is -17.6% [at 12.7 µM] (inactive).

As to `CC(C)c1ccc(O)c(CN2CCN(c3ccccc3)CC2)c1`, the activity, negative = inhibition entry is “inactive”.

`O=C(Cc1ccccc1)N1CCN(C2CCCCCC2)CC1`: the Potency is 31.6 µM (active).

As to `Cc1nnc(NC(=O)c2cccn(Cc3cccc(F)c3)c2=O)s1`, the activity, negative = inhibition is 12.5% [at 59 µM] (inactive).

`COC(=O)COc1cc(C)cc2oc(=O)c3c(c12)CCCC3`: the activity, negative = inhibition is 27.9% [at 59 µM] (inactive).

As to `COC(=O)CN1C(=O)C2(C(C(=O)OC)=C(N)Oc3ccccc32)C2=C1CC(C)(C)CC2=O` (stereo unspecified), the activity, negative = inhibition result is “inactive”.

In the case of `COc1ccc(C2CC(c3cccs3)=NN2c2nc(C)c(C(C)=O)s2)cc1OC` (stereo unspecified), the activity, negative = inhibition result was “inactive”.

As to `COc1ccccc1N=Nc1c(O)[nH]c(=S)[nH]c1=O`, the Potency was 39.8 µM (active).

Regarding `COc1c(O)ccc2c1-c1c3c(cc4c1C(C2)N(C)CC4)OCO3` (stereo unspecified), the Potency was 39.8 µM (active).

As for `CC[N+](C)(CC)CCC[n+]1c(-c2ccccc2)c2cc(N)ccc2c2ccc(N)cc21`, the Potency was 5.01 µM (active).

On to `CCN1C[C@]2(C)CC[C@H](O)[C@@]34[C@@H]5CC6[C@@H](OC)C[C@@](O)([C@@H]5[C@@H]6O)[C@H](C[C@@H]23)[C@H]14`, for which the activity, negative = inhibition was 28.6% [at 21.5 µM] (inactive).

As for `COc1ccc2c(c1O)-c1cccc3c1[C@@H](C2)N(C)CC3`, the Potency is 7.94 µM (active).

In the case of `CCOP(=O)(OCC)C(NC(=O)c1ccc(OC)cc1)C(Cl)(Cl)Cl` (stereo unspecified), the activity, negative = inhibition entry is “inactive”.

For `O=c1[nH]c(=O)n(-c2ccccc2)c(O)c1C=NC12CN3CN(CN(C3)C1)C2`, the activity, negative = inhibition entry is “inactive”.

Regarding `Cc1c(C(=O)O)cccc1-n1c(C)cc(/C=C2\C(=O)NC(=O)N(c3ccc4c(c3)OCO4)C2=O)c1C`, the Potency was 28.2 µM (active).

`O=C(COC(=O)Cc1ccccc1)Nc1ccc(F)cc1`: the activity, negative = inhibition result was “inactive”.

In the case of `Cc1cc(=O)oc2c(C)c(OCC(=O)N3CCN(Cc4ccc5c(c4)OCO5)CC3)ccc12`, the activity, negative = inhibition result is “inactive”.

As for `O=C1NC(=O)N(CCc2ccc(F)cc2)C(=O)/C1=C/C=C/c1ccccc1`, the Potency was 70.8 µM (active).

As for `Cc1ccc(-c2nc3ccccc3c(=O)n2-c2ccc(Br)cn2)cc1`, the activity, negative = inhibition result was “inactive”.

As to `CCCOC(=O)C1C2c3ccccc3C(c3ccccc32)C1C(=O)O` (stereo unspecified), the activity, negative = inhibition result is “inactive”.

For the compound `CN(c1ccccc1)c1ccc([N+](=O)[O-])c2nonc12`, the Potency is 15.8 µM (active).

In the case of `O=C(COC(=O)c1ccccc1)Nc1ccccc1Sc1ccccc1`, the activity, negative = inhibition is 84.5% [at 59 µM] (inactive).

As for `Cc1ncsc1CCCl`, the Potency result was “inactive and 23.8 µM (active)”.

As to `C[C@]12CC[C@H](O)C[C@@H]1CC[C@H]1[C@H]2CC[C@]2(C)C(=O)CC[C@@H]12`, the activity, negative = inhibition was 13.5% [at 21.5 µM] (inactive) and 22.6% [at 21.5 µM] (inactive) and 16.7% [at 21.5 µM] (inactive).

As for `O=c1c2ccccc2nc(-c2ccc(Cl)cc2Cl)n1-c1ccncc1`, the activity, negative = inhibition is -5.79% [at 59 µM] (inactive).

For `COc1ccc(CCn2c(O)c(C=NCCCn3ccnc3)c(=O)[nH]c2=O)cc1OC`, the activity, negative = inhibition entry is “inactive”.

For `Nc1ccc(C(=O)N/N=C2/CN3CCC2CC3)cc1`, the activity, negative = inhibition entry was “inactive”.

With `COc1ccc(-c2nn(CCC#N)cc2C(=O)Nc2ccc(C(C)=O)cc2)cc1`, the activity, negative = inhibition entry is “inactive”.

As to `CN(C)CC1CCCCC1=O` (stereo unspecified), the activity, negative = inhibition entry was “inactive”.

`CC(C)n1c(=O)c(C=Nc2ccc(Br)cc2)c(O)n(Cc2ccco2)c1=O`: the activity, negative = inhibition result is “inactive”.

For `COP(=O)(OC)C(NC(=O)c1ccc(C)cc1)C(Cl)(Cl)Cl` (stereo unspecified), the activity, negative = inhibition entry was “inactive”.

For `CC(Cc1ccccc1)NCCC(c1ccccc1)c1ccccc1` (stereo unspecified), the activity, negative = inhibition was -1.18% [at 59 µM] (inactive).

Consider `Fc1cccc(F)c1CN1CCN(Cc2c(F)cccc2F)CC1`, for which the activity, negative = inhibition entry was “inactive”.

Turning to `COC(=O)N1C(c2ccccc2)C1c1ccccc1` (stereo unspecified), the activity, negative = inhibition result was “inactive”.

Turning to `CCOCCc1c(O)[nH]c(=S)[nH]c1=O`, the activity, negative = inhibition result was “inactive”.

Regarding `OC(CNC1CCCCC1)c1ccccc1` (stereo unspecified), the activity, negative = inhibition is 2.5% [at 12.7 µM] (inactive).

(Values after PubChem BioAssay AID504332 (National Center for Advancing Translational Sciences (NCATS), 2011).)
